Inconclusive results are not listed. Activity calls are given as the source filed them. Calls come from the whole dose curve; as a rule, active = well fitted inhibition curve with a large enough effect; inconclusive = small, poorly fitted or top-dose-only effect; inactive = no such curve, though single readings can be large or run the other way.
test: InCell qHTS Assay for Inhibitors of the mTORC1 Signaling Pathway in MEF (Tsc2-/-, p53-/-) Cells: Hit Validation; details: phospho-rpS6 immunofluorescence, 24 h; activity change, negative = inhibition: at 38.3 µM (top of the series);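 note: phospho-S6 Ser235/236 signal normalized to propidium iodide cell count per well; nearly all actives have a fitted effect of over 75% in size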
Potency is the fitted concentration of half-maximal effect.

Potency, active:
CCCCS(=O)(=O)c1oc(-c2cccs2)nc1S(=O)(=O)c1ccccc1 1470 nM, CCOC(=O)Cn1c(=O)c2c(nc(N3CCOCC3)n2Cc2ccccc2)n(C)c1=O 11700 nM, CC(C)S(=O)(=O)c1oc(-c2cccs2)nc1S(=O)(=O)c1ccc(F)cc1 1470 nM

Activity change, negative = inhibition, -8.71%:
COc1ccc(Cl)cc1S(=O)(=O)NCc1ccc2c(c1)CCN2C(=O)c1cccc(C)c1

Activity change, negative = inhibition, -25.4%:
Cc1ccc2sc(N(CCCN(C)C)C(=O)c3ccco3)nc2c1C

Activity change, negative = inhibition, -17.1%:
Cc1cccc(C2C=C(c3ccc(C)c(C)c3)Nc3nnnn32)c1 (stereo not drawn)

Activity change, negative = inhibition, -21.8%:
Cc1cc(-c2ccc(S(=O)(=O)Nc3cccc(C)c3C)s2)on1

Activity change, negative = inhibition, -100%:
CCCN(c1ccccc1CC)S(=O)(=O)c1ccc2c(c1)CC(C)N2C(=O)C1CC1 (stereo not drawn), O=C(CS(=O)(=O)c1cccc2nsnc12)NCc1ccc(Cl)cc1, Cc1ccc(S(=O)(=O)Nc2ccc3c(c2)c(C(=O)OC(C)C)c(C)n3S(=O)(=O)c2ccc(C)cc2)cc1, Cc1cc(OCC(=O)NCC2(N3CCN(C)CC3)CCCCC2)cc(C)c1Cl, COc1ccc(/C=C/C(=O)Nc2ccc3nc(N4CCC(C)CC4)cc(C)c3c2)cc1OC, Cc1c(C2=CCN(S(=O)(=O)c3ccc(Br)cc3)CC2)c2ccccc2n1CC(=O)N1CCCC1, C#CC(C)(CC)NC(=O)Cn1nnc(-c2ccc(OCc3c(F)cccc3Cl)cc2)n1 (stereo not drawn), CCOc1ccccc1NC(=O)CSc1cc(=O)n(CC)c2ccccc12, Cc1ccc(Nc2nnc(-c3ccc(C)c(S(=O)(=O)N4CCOCC4)c3)c3ccccc23)c(C)c1, CCOC(=O)C1=C(CN2CCN(c3cc(C)ccc3C)CC2)NC(=O)NC1c1ccc(Cl)cc1 (stereo not drawn), COc1ccc(Cn2c(C(=O)O)c(CNCc3ccc(SC)cc3)c3ccc(OC)cc32)cc1, COc1ccc(-c2nc(CCNC(=O)c3c(F)cccc3Cl)cs2)cc1, CCCC1=Nc2cc(C(=O)NC3CCCC3)ccc2Sc2ccc(C)cc21, COc1cccc(C(=O)CC2(O)C(=O)N(Cc3ccccc3)c3ccccc32)c1 (stereo not drawn), Cc1ccccc1OCc1ccc(-c2nc(C#N)c(NCCCN(C)C)o2)o1, Cc1cccc(NC(c2cccc(Cl)c2)c2ccc3cccnc3c2O)n1 (stereo not drawn), CC(C)(C)c1ccc(C2NC(=O)c3n[nH]c(-c4cccs4)c32)cc1 (stereo not drawn), CCn1c(CN2CCC(C)CC2)nc2cc(NC(=O)c3ccccc3[N+](=O)[O-])ccc21, Fc1ccc(Nc2nc3nonc3nc2Nc2cccc(C(F)(F)F)c2)cc1, CC1=Nc2cc(C(=O)NCCc3ccc(Cl)cc3)ccc2Sc2ccc(C)cc21, Cc1ccc(NC(=O)CCS(=O)(=O)c2ccc3nc(C)sc3c2)cc1, Cc1cccc(Oc2coc3cc(OCC(=O)NC4CCCCC4)ccc3c2=O)c1, COc1ccccc1CCNC(=O)C1CCN(c2nnc(-n3cccc3CNc3ccc(C)cc3)s2)CC1, Cc1cccc(CSCCNC(=O)CN(c2ccccc2)S(=O)(=O)N(C)C)c1, CCOc1ccc(Nc2nc(N)c(C(=O)c3ccccc3Cl)s2)cc1, COc1cccc(-c2nc(S(=O)(=O)c3ccc(Cl)cc3)c(NCc3ccccc3)o2)c1, CCCN1C(=O)C(Cc2nc3ccccc3c(=O)n2CC)c2ccccc21 (stereo not drawn), COc1ccc(NC(=O)CSc2c3c(nc4ccccc24)CCC3)c(OC)c1, Cc1cc(C)c(-c2n[nH]c3c2C(c2ccccc2F)N(Cc2ccco2)C3=O)c(O)c1 (stereo not drawn), CCN(CC)CCNC(=O)c1ccc(Cn2c(=O)c3cccn3c3cccnc32)cc1

Activity change, negative = inhibition, 1.72%:
COc1cc(OC)cc(C(=O)NCCc2csc(-c3cccc(C)c3)n2)c1
